Measurements reported in PubChem BioAssay.
Calls of active or inactive are those of the source.

Tests used:
[1] = binders of probe aFSTL3 on microarray, primary screen, stem cell growth factor project, biochemical, small-molecule microarray, fluorescence 635/667 (AID 1064); conditions: higher = more signal;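 also: measures binding of the biotinylated anti-FSTL3 antibody to printed compounds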
[2] = binders from COS7 lysate, DM2A8 probe, primary screen, torsin A project, cell lysate, small-molecule microarray, fluorescence 635/667 (AID 1065); conditions: higher = more signal, COS7 lysate expressing mutant human TOR1A
[3] = binders of probe aFGF2 on microarray, primary screen, stem cell growth factor project, biochemical, small-molecule microarray, fluorescence 635/667 (AID 1067); conditions: higher = more signal;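 also: measures binding of biotinylated aFGF2 protein to printed compounds on slides; z-score merges feature fluorescence and signal-to-noise across triplicate slides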
[4] = binders of probe aFGF10 on microarray, primary screen, stem cell growth factor project, biochemical, small-molecule microarray, fluorescence 635/667 (AID 1071); conditions: higher = more signal;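 also: score merges 667 nm spot intensity and signal to noise from triplicate slides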
[5] = biological target: Neurogenic locus notch homolog protein 2 (Homo sapiens) (UniProt Q04721); assay: Notch2 binders on small-molecule microarrays, primary screen, biochemical, small-molecule microarray, 635 nm fluorescence, stem cell growth factors (AID 1073); conditions: Notch2 binding, higher = more signal
[6] = biological target: Pro-neuregulin-1, membrane-bound isoform (Homo sapiens) (UniProt Q02297); assay: NRG1 binders on small-molecule microarrays, primary screen, psychiatric disease protein project, biochemical, small-molecule microarray, fluorescence 635/667 (AID 1075); conditions: NRG1 binding, 635 nm fluorescence, higher = more signal;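 also: score combines 667 nm spot fluorescence with signal to noise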
[7] = system: Neuregulin-1 EGF-like domain; assay: binders of neuregulin-1 EGF-like domain, primary screen, biochemical, small-molecule microarray, 635 nm fluorescence (AID 1081); conditions: small-molecule microarray binding, higher = more signal;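 also: binding of the protein to compounds printed on small-molecule microarray slides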
[8] = FRG1 promoter luciferase signal modulators, primary screen, FRG1 inhibition for FSHD, cell-based, C2C12 myotubes, firefly/Renilla luciferase, luminescence (AID 1084); conditions: higher = more signal, called active from +8 up or from −8 down
[9] = binders of probe aFST on microarray, primary screen, stem cell growth factor project, biochemical, small-molecule microarray, fluorescence 635/667 (AID 1086); conditions: higher = more signal;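 also: score merges 667 nm fluorescence with signal-to-noise of each printed compound spot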
[10] = binders of probe aHhip on microarray, primary screen, stem cell growth factor project, biochemical, small-molecule microarray, fluorescence 635/667 (AID 1087); conditions: higher = more signal;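 also: score merges spot fluorescence at 667nm with spot signal to noise ratio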
[11] = system: PRMT1 (protein arginine N-methyltransferase 1); assay: PRMT1 binders on small-molecule microarrays, primary screen, biochemical, small-molecule microarray, 635 nm fluorescence (AID 1088); conditions: small-molecule microarray binding, higher = more signal;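 also: binding of Prmt1 protein to compounds spotted on small-molecule microarray slides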
[12] = yeast growth modulation, basal conditions, primary screen, YJM789 clinical isolate, OD600, 24 h (AID 1089);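 also: growth of clinical yeast isolate S. cerevisiae YJM 789 seeded 1000 cells per well; test concentration not given here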; conditions: S. cerevisiae YJM789 growth, higher = more signal, called active from +8 up or from −8 down
[13] = fission yeast growth modulation, primary screen, strain 972, OD600, 24 h, no modulator (AID 1090);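 also: basal condition with compound alone and no growth modifier present; test concentration not given here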; conditions: S. pombe 972 growth, higher = more signal, called active from +8 up or from −8 down
[14] = S. cerevisiae growth modulation with rapamycin, primary screen, strain BY4716, OD600, 96 h (AID 1091); conditions: higher = more signal, called active from +8 up or from −8 down; also: test concentration not given here
[15] = biological target: Torsin-1A-interacting protein 2 (Homo sapiens) (UniProt Q8NFQ8); assay: LULL1 binders on small-molecule microarray, primary screen, cell lysate, human LULL1 lysate, 635/667 nm fluorescence (AID 1092); conditions: hLULL1 lysate binding, 635 nm fluorescence, higher = more signal;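 also: probe is lysate of COS7 cells overexpressing human LULL1; score merges per-feature 667 nm fluorescence with signal-to-noise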
[16] = E. coli growth modulation, two-sided OD650, primary screen, E. coli filamentation project, strain DRC41, 24 h (AID 1093); conditions: OD650, 24 h, higher = more signal, called active from +8 up or from −8 down;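 also: MC1000 strain lacking acrAB efflux and sulA so SOS filamentation is blocked; test concentration not given here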
[17] = small-molecule microarray binders of probe aLefty2, primary screen, biochemical, biotinylated probe, 635/667 nm fluorescence (AID 1094); conditions: higher = more signal;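 also: score merges spot fluorescence near 667 nm with spot signal-to-noise ratio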
[18] = system: Noggin (protein binding on small-molecule microarray); assay: Noggin binders on small-molecule microarray, primary screen, biochemical, 635/667 nm fluorescence (AID 1095); conditions: 635 nm fluorescence, higher = more signal;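 also: score merges 667 nm feature fluorescence with signal to noise over triplicate slides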
[19] = biological target: Neurogenic locus notch homolog protein 3 (Homo sapiens) (UniProt Q9UM47); assay: NOTCH3 binders on small-molecule microarray, primary screen, biochemical, 635/667 nm fluorescence (AID 1096); conditions: NOTCH3 binding, 635 nm fluorescence, higher = more signal
[20] = small-molecule microarray binders of probe aEGFR, primary screen, biochemical, biotinylated probe, 635/667 nm fluorescence (AID 1097); conditions: higher = more signal;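 also: probe is a biotinylated anti-EGFR antibody binding compounds printed on slides; score combines fluorescence near 667 nm and signal to noise of each spot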

Sequence of Neurogenic locus notch homolog protein 2 (Homo sapiens) (Q04721 whole entry, looked up, canonical isoform): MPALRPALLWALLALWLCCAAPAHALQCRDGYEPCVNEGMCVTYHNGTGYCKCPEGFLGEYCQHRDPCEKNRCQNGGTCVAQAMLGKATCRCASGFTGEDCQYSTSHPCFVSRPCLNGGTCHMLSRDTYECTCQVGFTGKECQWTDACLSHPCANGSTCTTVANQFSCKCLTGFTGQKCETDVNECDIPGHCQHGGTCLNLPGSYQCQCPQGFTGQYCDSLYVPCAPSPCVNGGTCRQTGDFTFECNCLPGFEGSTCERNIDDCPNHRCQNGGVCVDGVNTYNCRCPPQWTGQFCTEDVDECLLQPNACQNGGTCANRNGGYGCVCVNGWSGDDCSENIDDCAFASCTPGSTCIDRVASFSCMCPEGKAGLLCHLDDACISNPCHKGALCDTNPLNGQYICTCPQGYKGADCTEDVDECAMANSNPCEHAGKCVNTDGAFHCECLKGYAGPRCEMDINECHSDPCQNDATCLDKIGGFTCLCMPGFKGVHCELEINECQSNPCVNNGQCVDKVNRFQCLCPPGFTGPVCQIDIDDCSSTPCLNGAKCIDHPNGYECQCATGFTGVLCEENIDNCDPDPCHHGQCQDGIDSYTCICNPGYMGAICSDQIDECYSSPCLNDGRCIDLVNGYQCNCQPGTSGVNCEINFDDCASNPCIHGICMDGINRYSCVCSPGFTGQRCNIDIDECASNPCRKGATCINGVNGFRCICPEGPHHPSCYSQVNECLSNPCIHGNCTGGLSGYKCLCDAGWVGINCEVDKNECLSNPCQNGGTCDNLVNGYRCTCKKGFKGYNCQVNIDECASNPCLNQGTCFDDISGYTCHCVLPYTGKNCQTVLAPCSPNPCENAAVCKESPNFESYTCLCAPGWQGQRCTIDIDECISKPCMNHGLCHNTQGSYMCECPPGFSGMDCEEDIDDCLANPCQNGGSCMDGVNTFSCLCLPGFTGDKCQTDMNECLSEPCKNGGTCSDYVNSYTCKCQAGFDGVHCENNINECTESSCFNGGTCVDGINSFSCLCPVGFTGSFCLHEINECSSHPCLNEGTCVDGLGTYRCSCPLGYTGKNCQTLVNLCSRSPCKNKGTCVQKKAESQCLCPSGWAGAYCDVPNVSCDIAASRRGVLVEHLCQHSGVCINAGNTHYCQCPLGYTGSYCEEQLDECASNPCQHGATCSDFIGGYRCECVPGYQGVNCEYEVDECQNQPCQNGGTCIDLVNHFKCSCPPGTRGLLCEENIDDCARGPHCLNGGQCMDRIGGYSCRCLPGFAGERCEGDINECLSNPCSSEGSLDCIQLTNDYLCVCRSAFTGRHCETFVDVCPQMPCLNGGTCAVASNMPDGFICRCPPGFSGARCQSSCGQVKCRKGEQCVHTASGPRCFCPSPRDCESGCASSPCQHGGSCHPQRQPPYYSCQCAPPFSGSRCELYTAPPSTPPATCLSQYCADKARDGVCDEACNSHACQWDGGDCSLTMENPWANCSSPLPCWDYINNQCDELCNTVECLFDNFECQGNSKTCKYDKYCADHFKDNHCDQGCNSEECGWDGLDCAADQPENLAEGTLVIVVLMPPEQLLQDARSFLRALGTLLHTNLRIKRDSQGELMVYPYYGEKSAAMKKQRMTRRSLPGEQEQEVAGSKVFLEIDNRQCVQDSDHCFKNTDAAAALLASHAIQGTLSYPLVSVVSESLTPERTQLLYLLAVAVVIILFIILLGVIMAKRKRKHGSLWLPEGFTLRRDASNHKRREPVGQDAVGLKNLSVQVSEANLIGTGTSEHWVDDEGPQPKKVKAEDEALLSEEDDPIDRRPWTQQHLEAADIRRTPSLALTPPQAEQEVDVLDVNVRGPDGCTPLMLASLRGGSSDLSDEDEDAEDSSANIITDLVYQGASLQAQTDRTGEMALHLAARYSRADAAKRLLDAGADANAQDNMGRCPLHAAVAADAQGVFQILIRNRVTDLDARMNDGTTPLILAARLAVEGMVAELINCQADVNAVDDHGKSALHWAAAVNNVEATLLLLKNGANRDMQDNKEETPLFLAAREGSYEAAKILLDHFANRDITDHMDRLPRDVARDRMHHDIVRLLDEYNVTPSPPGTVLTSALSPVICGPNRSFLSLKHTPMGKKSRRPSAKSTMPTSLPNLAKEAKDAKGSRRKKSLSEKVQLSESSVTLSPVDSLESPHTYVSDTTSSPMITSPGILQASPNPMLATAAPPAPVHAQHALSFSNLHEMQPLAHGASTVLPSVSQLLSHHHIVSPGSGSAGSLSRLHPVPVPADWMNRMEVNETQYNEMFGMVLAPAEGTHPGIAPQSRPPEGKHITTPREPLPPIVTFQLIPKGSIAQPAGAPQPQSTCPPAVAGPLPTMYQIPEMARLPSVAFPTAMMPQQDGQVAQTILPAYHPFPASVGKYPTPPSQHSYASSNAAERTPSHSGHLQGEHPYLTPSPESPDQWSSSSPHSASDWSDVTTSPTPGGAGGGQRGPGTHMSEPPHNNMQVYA
Sequence of Pro-neuregulin-1, membrane-bound isoform (Homo sapiens) (Q02297 whole entry, looked up, the tested form may be a part, canonical isoform): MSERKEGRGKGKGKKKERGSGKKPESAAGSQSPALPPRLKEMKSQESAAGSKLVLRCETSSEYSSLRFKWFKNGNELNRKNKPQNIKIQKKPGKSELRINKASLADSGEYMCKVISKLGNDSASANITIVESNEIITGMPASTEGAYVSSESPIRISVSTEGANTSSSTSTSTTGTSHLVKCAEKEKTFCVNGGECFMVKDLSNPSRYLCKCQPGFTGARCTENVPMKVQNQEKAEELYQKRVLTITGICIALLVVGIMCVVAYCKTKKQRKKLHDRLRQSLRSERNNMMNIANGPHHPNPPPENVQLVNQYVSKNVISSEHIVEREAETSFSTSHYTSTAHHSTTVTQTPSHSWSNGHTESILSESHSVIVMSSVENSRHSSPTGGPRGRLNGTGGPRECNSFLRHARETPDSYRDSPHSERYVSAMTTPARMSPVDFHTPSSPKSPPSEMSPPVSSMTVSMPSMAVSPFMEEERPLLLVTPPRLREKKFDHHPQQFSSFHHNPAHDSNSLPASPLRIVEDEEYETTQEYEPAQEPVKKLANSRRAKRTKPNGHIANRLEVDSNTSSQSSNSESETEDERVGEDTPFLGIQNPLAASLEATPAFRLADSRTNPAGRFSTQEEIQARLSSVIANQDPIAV
Sequence of Torsin-1A-interacting protein 2 (Homo sapiens) (Q8NFQ8 whole entry, looked up): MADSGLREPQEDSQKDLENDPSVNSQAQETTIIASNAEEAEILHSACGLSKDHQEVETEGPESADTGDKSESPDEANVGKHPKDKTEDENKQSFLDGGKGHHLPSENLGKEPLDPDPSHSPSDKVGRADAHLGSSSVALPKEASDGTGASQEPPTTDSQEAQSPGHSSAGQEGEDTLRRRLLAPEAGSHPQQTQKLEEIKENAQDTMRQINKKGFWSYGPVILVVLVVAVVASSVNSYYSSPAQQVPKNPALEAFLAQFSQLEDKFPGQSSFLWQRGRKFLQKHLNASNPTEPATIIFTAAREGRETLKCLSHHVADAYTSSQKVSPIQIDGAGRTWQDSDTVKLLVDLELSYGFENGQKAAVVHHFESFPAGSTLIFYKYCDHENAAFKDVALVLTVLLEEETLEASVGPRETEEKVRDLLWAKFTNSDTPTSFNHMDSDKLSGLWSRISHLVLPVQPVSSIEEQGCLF

SMILES	composite z-score [1]	composite z-score [2]	composite z-score [3]	composite z-score [4]	composite z-score [5]	composite z-score [6]	composite z-score [7]	z-score [8]	composite z-score [9]	composite z-score [10]	composite z-score [11]	z-score [12]	z-score [13]	z-score [14]	composite z-score [15]	z-score [16]	composite z-score [17]	composite z-score [18]	composite z-score [19]	composite z-score [20]
C=CCOC(=O)[C@H]1[C@@H]2C(=O)O[C@@H](c3ccccc3)[C@@H](c3ccccc3)N2[C@@H](c2ccc(OCCOC(=O)[C@H]3C[C@H]4C(=O)N[C@@H](CC(C)C)C(=O)N4[C@H]3c3ccc(O)cc3)cc2)[C@]12C(=O)Nc1ccc(I)cc12	-0.921	1.1	-0.0355	0.69	0.82	0.731	1.34	1.11 (inactive)	-0.742	-0.263	1.54	1 (inactive)	-1.4 (inactive)	0.333 (inactive)	2.62	-1.13 (inactive)	-0.282	1.67	1.12	0.0423
C=CCNC(=O)[C@H]1[C@@H]2C(=O)O[C@@H](c3ccccc3)[C@@H](c3ccccc3)N2[C@@H](c2ccccc2OCCO)[C@]12C(=O)Nc1ccc(C#CC3=CCCCC3)cc12	-0.382	0.952	-0.0534	0.88	1.04	0.666	1.09	-2.87 (inactive)	0.185	0.0695	1.55	2.06 (inactive)	-1.27 (inactive)	4.78 (inactive)	2.58	1.25 (inactive)	-0.117	1.23	1.1	-0.0108
CC(C)C(=C=CC[C@@H](O)c1ccccc1OCCO)CCO	-0.386	-0.193	-0.115	0.269	0.0761	1.71	1.36	-1.6 (inactive)	0.285	-0.214	0.895	-2.18 (inactive)	-17.8 (active)	-2.09 (inactive)	-0.559	0.364 (inactive)	-0.0998	0.315	0.428	-0.096
O=C1O[C@H](c2ccccc2)[C@H](c2ccccc2)N2[C@H]1[C@@H](C(=O)Nc1nc3ccccc3s1)[C@]1(C(=O)Nc3ccc(C#CC4(O)CCCCCC4)cc31)[C@H]2c1ccc(OCCO)cc1	-0.317	0.792	-0.129	0.805	0.642	1.7	1.06	1.97 (inactive)	0.395	0.0413	1.56	1.22 (inactive)	1.76 (inactive)	1.76 (inactive)	2.2	0.546 (inactive)	0.0317	0.986	1.02	0.0589
C=CCNC(=O)[C@@H]1[C@H]2C(=O)O[C@H](c3ccccc3)[C@H](c3ccccc3)N2[C@H](c2ccc(OCCO)cc2)[C@@]12C(=O)Nc1ccc(C#Cc3ccc(OC)cc3)cc12	-0.175	1.14	0.0969	0.73	1.41	1.24	1.18	0.994 (inactive)	0.4	0.283	1.55	2.34 (inactive)	0.961 (inactive)	4.49 (inactive)	2.48	0.838 (inactive)	0.182	1.22	1.08	0.116
COCCCNC(=O)C1N=C(c2ccc(OCCCO)cc2)N(c2ccccc2)O1 (stereo not given)	-0.39	0.461	0.0038	0.848	0.872	0.124	0.609	3.02 (inactive)	0.504	0.0176	1.39	0.0302 (inactive)	0.42 (inactive)	-0.779 (inactive)	1.94	0.919 (inactive)	-0.0553	1.08	0.911	-0.0549
COc1cc2c(cc1O)C(C1CC1)N(Cc1cc3c(cc1Br)OCO3)CC2 (stereo not given)	0.423	0.97	-0.119	-0.974	-0.695	0.502	1.02	1.21 (inactive)	-0.734	-0.394	-0.221	0.19 (inactive)	-3.12 (inactive)	-0.24 (inactive)	1.61	-1.91 (inactive)	-0.209	-0.774	-0.346	-0.363
CC(CO)N1C(=O)[C@@H]2C3C(=O)OCCC/C=C\[C@H]3OC23C=CCN(c2ccc4ccccc4c2)C(=O)[C@@H]13 (stereo not given in full)	0.122	-0.933	-0.118	-0.594	-0.874	0.168	1.26	-0.775 (inactive)	-0.576	-0.0994	0.0691	-0.531 (inactive)	-0.743 (inactive)	-0.0295 (inactive)	-0.504	0.0095 (inactive)	-0.0516	-0.871	-0.341	-0.18
CC(C)C[C@@H]1NC(=O)[C@H]2C[C@@H](C(=O)NCCCCCCN(C)C)[C@@H](c3ccc(O)cc3)N2C1=O	-0.0795	1.44	-0.0366	1.16	0.285	0.717	1.48	3.69 (inactive)	0.0151	0.0274	1.56	-0.924 (inactive)	-0.48 (inactive)	-0.734 (inactive)	3.1	-0.613 (inactive)	0.0829	0.248	1.14	0.122
C=C(CCCC)C(=O)CC[C@H](OC(C)=O)c1cccc(OCCO)c1	0.137	-0.475	-0.148	-0.177	-1.47	-0.331	-0.159	0.818 (inactive)	-0.463	-0.137	0.554	0.292 (inactive)	-1.84 (inactive)	-0.303 (inactive)	-0.348	0.787 (inactive)	-0.215	-0.848	-0.216	-0.363
